# Screens deposited in PubChem BioAssay by several laboratories.
# SKKanGAS inh – inhibitors of SKKanGAS S. pyogenes growth in kanamycin (SK-promoter or general growth effect); AID 1662; inhibition, % at 7.5 µM; hit rate 1.3% among 300,000; BacTiter-Glo, 6 h;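 active means mean replicate score, as percent of positive control median, at least 50; inconclusive means mean below 50 but one replicate at or above 50; inactive means mean and every replicate below 50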;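 further: strain carries kanamycin resistance gene driven by streptokinase promoter and grows in 40 µg/ml kanamycin; loss of luminescence reflects streptokinase promoter inhibition or plain growth inhibition; 0% = median of DMSO wells and 100% = positive control at its reference dose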
# tim23-1 inh – inhibits growth of tim23-1 mutant yeast; hit rate 1.3% among 330,000; inhibition, % at 20 µM; AID 463212; S. cerevisiae tim23-1 growth, BacTiter-Glo luminescence, 24 h;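 active means growth inhibition of the mutant yeast at or above 50%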;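 further: temperature-sensitive mutant grown at 25 °C; plate controls were DMSO-treated mutant yeast for no effect and medium wells lacking yeast for full effect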
# ATG4B inhibitor – blocks human ATG4B protease cleavage of LC3 substrate; ATG4B cleavage of LC3-PLA2, NBD-HPC fluorescence, 1 h; inhibition, % at 8.33 µM; hit rate 0.51% among 340,000; in the data active means inhibition above about 40%
# Target sequence (Q9Y4P1 whole entry, looked up): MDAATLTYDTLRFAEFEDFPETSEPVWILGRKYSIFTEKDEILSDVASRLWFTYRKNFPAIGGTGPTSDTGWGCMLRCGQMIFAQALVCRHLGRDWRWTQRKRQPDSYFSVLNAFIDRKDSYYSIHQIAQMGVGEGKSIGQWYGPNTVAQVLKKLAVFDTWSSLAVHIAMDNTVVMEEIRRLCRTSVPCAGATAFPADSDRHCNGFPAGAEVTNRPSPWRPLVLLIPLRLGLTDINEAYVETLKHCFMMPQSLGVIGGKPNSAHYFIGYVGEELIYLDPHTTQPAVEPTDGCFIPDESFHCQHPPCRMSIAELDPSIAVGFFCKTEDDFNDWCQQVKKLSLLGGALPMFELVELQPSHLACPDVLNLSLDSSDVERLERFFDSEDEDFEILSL
# TIM10 inh – inhibits growth of TIM10 yeast strain; AID 463195; hit rate 1.4% among 330,000; inhibition, % at 10 µM; S. cerevisiae TIM10 strain growth, BacTiter-Glo luminescence, 24 h;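 active means inhibition of 40% or more at the single tested concentration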;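 further: wild-type TIM10 isogenic control strain grown at permissive 25 °C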
# tim10-1 inh – tim10-1 yeast growth inhibition. hit rate 2.2% among 330,000. inhibition, % at 20 µM. S. cerevisiae tim10-1 ts strain growth, BacTiter-Glo, 24 h. AID 463190;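 active means inhibition of at least 40%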;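 further: mutant grown at 25 °C; 0% = DMSO wells with yeast and 100% = wells holding no yeast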
# PfHsp90 yeast 2 – growth inhibition of yeast expressing Plasmodium Hsp90; hit rate 0.32% among 310,000; inhibition, % at 9.4 µM; S. cerevisiae expressing PfHsp90, BacTiter-Glo ATP, 48 h; yeast lacking PDR1 and PDR3 efflux regulators;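 active means every replicate shows inhibition above about 80%, whatever the replicate mean, limit read from the data; inconclusive means mean inhibition reaches the set limit but some replicate falls short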;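 further: 0% = DMSO neutral controls and 100% = 20 µM radicicol positive controls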
# tim10-1 confirm – tim10-1 yeast growth inhibition, confirmed. shares compounds with tim10-1 inh. S. cerevisiae tim10-1 ts strain growth, BacTiter-Glo, 24 h. inhibition, % at 20 µM. hit rate 56% among 7,400. AID 463213;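 active means inhibition of yeast growth at or above a set limit in either of two repeat tests at 20 µM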;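 further: tim10-1 mutant grown at permissive 25 °C to find synthetic lethal compounds; 0% = DMSO yeast wells and 100% = medium wells without yeast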
# TIM10 conf – confirmation of TIM10 yeast growth inhibitors | shares compounds with TIM10 inh | S. cerevisiae tim10 strain growth, BacTiter-Glo luminescence, 24 h | inhibition, % at 10 µM | hit rate 63% among 4,600 | AID 463215;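 active means inhibition of yeast growth at or above a set limit in either of two replicates at 10 µM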;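 further: this counterscreen used the strain with wild-type TIM10; 0% = yeast with DMSO and 100% = medium wells lacking yeast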
# Starred values were filed as active, the others as inactive; ? = inconclusive; · = no result given. A selection: hits, their analogues and other compounds. The true share with any hit is near 4.7%.
SMILES,SKKanGAS inh,tim23-1 inh,ATG4B inhibitor,TIM10 inh,tim10-1 inh,PfHsp90 yeast 2,tim10-1 confirm,TIM10 conf
CCOC(=O)N1CCN(C(=S)Nc2ccccc2C(C)C)CC1,2,9,-6,-17,8,5,·,·
CN1CCN(C(=O)C2=C[C@@H](C3CCCCC3)C[C@@H](OCc3ccc(CO)cc3)O2)CC1,3,23,-6,10,7,9,·,·
O=C1/C(=C/c2ccccc2O)SC(=S)N1Cc1cccnc1,-3,1,-2,10,23,7,·,·
CN1/C(=C\C(=S)Nc2ccccc2)C(C)(C)c2ccccc21,-11,34,-1,48*,51*,2,47*,56*
N#C/C(=C\c1coc2ccccc2c1=O)C(N)=S,2,20,6,-5,7,·,·,·
CCCOC(=O)/C(=C\c1ccc([N+](=O)[O-])o1)NC(=O)c1ccccc1,1,42,-5,54*,56*,12,47*,-8
N/C(=N\OC(=O)N1CCOCC1)c1ccc(Br)cc1,6,37,-1,50*,60*,-4,61*,41*
Cc1nc(C)c(-c2csc(Nc3cccc(O)c3)n2)s1,24,24,-8,48*,44*,-6,25,31*
O=C(/C=C/c1ccc(-c2ccccc2[N+](=O)[O-])o1)c1ccco1,-20,36,-1,48*,55*,-26,44*,46*
O=C(NC1CCCCC1)C(c1ccccc1)N1CCC2(CC1)OCCO2 (stereo not given),10,8,-9,22,16,-17,·,·
Cc1ccc(C2Oc3ccccc3C3=C2C(c2cccs2)n2ncnc2N3)cc1 (stereo not given),100*,48,-8,45*,42*,-28,26,16
CC(C)[C@H](NC(=O)OC(C)(C)C)c1nnc(S(=O)(=O)Cc2c(F)cccc2Cl)o1,-7,36,1,71*,61*,-43,64*,64*
O=S(=O)(Nc1ccc(N=Nc2ccccc2)cc1)c1ccccc1,3,41,-4,42*,55*,-35,51*,-3
COc1ccccc1NC(=O)COC(=O)c1ccc([N+](=O)[O-])s1,5,10,-8,82*,70*,·,68*,89*
Cc1cc(Cl)ccc1OCC(=O)Nc1nc(-c2cccs2)cs1,21,22,-6,43*,49*,-24,41*,-16
CCOC(=O)C1CCN(C(=O)c2ccc(OCC(=O)Nc3cccc(C(F)(F)F)c3)c(OC)c2)CC1,5,46,-7,59*,55*,1,66*,63*
COc1ccc(N2CCN(C(=O)c3ccc(Br)cc3)CC2)c([N+](=O)[O-])c1,7,45,-2,53*,54*,105*,48*,63*
O=[N+]([O-])c1nn(-c2cccc(Cl)c2)n(O)c1=NCc1cccnc1,-6,28,-6,14,32,-30,·,·
Oc1cccnc1SCc1ccccc1,13,9,-1,-3,-23,2,·,·
CC(=O)c1cccc(N2C(=O)C3C4CCC(C4=C(C)C)C3C2=O)c1 (stereo not given),-8,15,1,5,26,-3,·,·
Cc1ccc(NC(=O)C(=O)c2c[nH]c3ccccc23)cc1,1,10,5,-14,-7,-3,·,·
O=c1c2sc(-c3ccccc3)cc2nc2n1CCC2,?,50,-3,78*,64*,67,65*,73*
CCCCNC(=S)N/N=C/c1ccc(C)s1,25,38,-5,58*,57*,-13,42*,54*
O=C(NCc1nnnn1-c1cccc(F)c1)c1ccc(S(=O)(=O)N2CCOCC2)cc1,3,6,11,-1,5,4,·,·
O=C1C(=O)N(CCCN2CCOCC2)C(c2ccc(Cl)cc2)/C1=C(/O)c1ccc(F)cc1 (stereo not given),-3,6,-2,-10,-12,-1,·,·
SMILES,SKKanGAS inh,tim23-1 inh,ATG4B inhibitor,TIM10 inh,tim10-1 inh,PfHsp90 yeast 2,tim10-1 confirm,TIM10 conf
O=P(COc1ccccc1)(c1ccccc1)c1ccccc1,-1,12,-9,2,16,·,·,·
CCCCOc1ccc(CONS(=O)(=O)c2ccc(NC(C)=O)cc2)cc1Cl,4,14,-8,62*,55*,1,47*,48*
Cc1ccc(/C=C/c2nc3ccccc3s2)s1,9,19,-4,26,22,-14,·,·
CC(=O)NC1C(c2nc3ccccc3s2)=C(c2ccccc2)C(=O)N1c1ccc(C)cc1 (stereo not given),17,34,1,51*,53*,0,51*,37*
CC1CCN(C(=O)/C(=C/c2ccccc2Cl)c2ccccc2)CC1,17,37,27,41*,41*,-21,31,-27
O=C(Nc1cccc(Cl)c1N1CCCC1)c1ccc([N+](=O)[O-])o1,·,22,3,40*,47*,3,41*,27
Cc1[nH]c2ccccc2c1-c1csc(NC(=O)CSCC(=O)O)n1,-4,24,7,6,0,21,·,·
CCOc1ccc(C(C)=O)cc1N1C(=O)C2C3C=CC(C3)C2C1=O (stereo not given),4,17,4,-4,20,·,·,·
Cc1ccccc1C(=O)NNC(=O)c1ccc2nc[nH]c2c1,-9,-9,-2,-4,3,6,·,·
Cc1nnc(SCC(=O)Nc2ccc3c(c2)OCO3)s1,1,-3,5,0,4,-4,·,·
CCN(CC)S(=O)(=O)c1ccc(N/N=C/c2ccc(OC)c(OC)c2OC)nc1,3,-1,-5,-4,13,-37,·,·
COc1ccccc1C/C(N)=N/OC(=O)COc1cccc(C)c1,-18,21,6,51*,43*,-3,22,-18
O=c1c2ccccc2nc(COc2ccccc2)n1/N=C/c1cn[nH]c1-c1ccccc1,8,10,-8,26,14,-34,·,·
Cc1c(N2C(=O)/C(=C/c3ccccc3)SC2=S)c(=O)n(-c2ccccc2)n1C,3,10,-13,7,28,-9,·,·
